Our source for the Potency and outcome values is PubChem BioAssay (NCATS).

Molecules are shown by their SMILES. Unmarked numbers belong to inactive results. Results filed as inconclusive are left out. Active and inactive are the calls of the source. Calls follow the shape of the dose curve; as a rule, active = well fitted curve in the direction sought with a large enough effect; inconclusive = small, poorly fitted or top-dose-only effect, or another doubt; inactive = no such curve, though single readings can be large; an effect the other way counts as inactive or inconclusive.

Assay [1] has as its system Nanoluciferase (engineered Oplophorus gracilirostris luciferase). Put plainly: Primary Nanoluciferase (NLuc) qHTS assay for identification of artifact compounds. (AID 1845222).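 Also: NLuc secreted into diluted conditioned medium of S16 cells.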 As to conditions: NLuc-conditioned medium, Nano-Glo luminescence, 5 min; series mostly up to 54.1 µM. A digest of the protocol:
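qHTS format, against NLuc in S16 cell-conditioned medium. Nano-Glo substrate 1:100 was added after 15 min at room temperature. Luminescence was taken after a further 5 min.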
On the technique in general: Quantitative high-throughput screening tests each substance at several concentrations.

Assay [2] can be described thus: Primary redox qHTS assay for identification of artifact compounds. (AID 1845223). As to conditions: Amplex Red/HRP redox cycling with DTT, fluorescence; series mostly up to 53.8 µM. In short, it runs like this:
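Amplex Red (25 uM) and HRP (250 mU/mL) in HBSS, with compounds for 15 min, then 250 uM DTT for 30 min, room temperature, dark. Fluorescence 525/598 nm read; normalized to DMSO and 10 uM DA3003; Hill fit.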

A short description of assay [3]: Quantitative High-Throughput drug screen in 47 multiple myeloma cell lines against the NCATS MIPE library collection: FR4_PLB cell viability assay (AID 1918924; also: nearly all actives have a fitted effect of over 35% in size; also: potency is read from the fitted curve at half-maximal effect). The settings on record: FR4_PLB myeloma cells viability, CellTiter-Glo ATP, 48 h; series mostly up to 45.8 µM. A digest of the protocol: (§1)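 Inhibition of cell viability is measured here. Each line was plated at 500 cells per well, treated with MIPE 4.0 drugs, kept 48 hours at 37C, then assayed for ATP content by CellTiter-Glo luminescence.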

The nature of assay [4]: Quantitative High-Throughput drug screen in 47 multiple myeloma cell lines against the NCATS MIPE library collection: Delta47_JCRB cell viability assay (AID 1918925; also: nearly all actives have a fitted effect of over 45% in size; also: potency is read from the fitted curve at half-maximal effect). The settings on record: Delta47 myeloma viability, CellTiter-Glo ATP, 48 h; series mostly up to 45.8 µM. In short, it runs like this: (§2)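 Primary qHTS used for cherry-picking: cells at 500/well, library compounds for 48 h (37C, 5% CO2), luminescent ATP assay.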

The nature of assay [5]: Quantitative High-Throughput drug screen in 47 multiple myeloma cell lines against the NCATS MIPE library collection: AMO1_DSMZ cell viability assay (AID 1918927; also: potency is read from the fitted curve at half-maximal effect; nearly all actives have a fitted effect of over 30% in size). The settings on record: AMO1 myeloma cells viability, CellTiter-Glo ATP luminescence, 48 h; series mostly up to 45.8 µM. In short, it runs like this: as §2
On the technique in general: ATP-based viability assays read luminescence as a measure of living cells.

The nature of assay [6]: Quantitative High-Throughput drug screen in 47 multiple myeloma cell lines against the NCATS MIPE library collection: ARD_JJKsccE7 cell viability assay (AID 1918929; also: potency is read from the fitted curve at half-maximal effect). The settings on record: ARD myeloma cell line viability, CellTiter-Glo, 48 h; series mostly up to 45.8 µM. A digest of the protocol: as §2
Assay [7] can be described thus: Quantitative High-Throughput drug screen in 47 multiple myeloma cell lines against the NCATS MIPE library collection: JIM3_ECACC cell viability assay (AID 1918963; also: potency is read from the fitted curve at half-maximal effect; nearly all actives have a fitted effect of over 35% in size). The settings on record: JIM3 myeloma viability, CellTiter-Glo ATP, 48 h; series mostly up to 45.8 µM. A digest of the protocol: as §1
A short description of assay [8]: Quantitative High-Throughput drug screen in 47 multiple myeloma cell lines against the NCATS MIPE library collection: INA6_PLB cell viability assay (AID 1918965; also: potency is read from the fitted curve at half-maximal effect; nearly all actives have a fitted effect of over 55% in size). As to conditions: INA6 myeloma viability, CellTiter-Glo ATP luminescence, 48 h; series mostly up to 45.8 µM. A digest of the protocol:
(§3)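 qHTS of the MIPE 4.0 collection: 500 myeloma cells/well, 48 h drug exposure at 37C in 5% CO2, then CellTiter-Glo for 5 min at room temperature before luminescence reading.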

Assay [9] is described as follows: Quantitative High-Throughput drug screen in 47 multiple myeloma cell lines against the NCATS MIPE library collection: JJN3_DSMZ cell viability assay (AID 1918966; also: potency is read from the fitted curve at half-maximal effect; nearly all actives have a fitted effect of over 50% in size). The settings on record: JJN3 myeloma cells viability, CellTiter-Glo ATP, 48 h; series mostly up to 45.8 µM. A digest of the protocol:
as §2

Assay [10] is described as follows: Quantitative High-Throughput drug screen in 47 multiple myeloma cell lines against the NCATS MIPE library collection: Karpas25_ECACC cell viability assay (AID 1918968; also: potency is read from the fitted curve at half-maximal effect; nearly all actives have a fitted effect of over 35% in size). The settings on record: Karpas25 myeloma viability, CellTiter-Glo ATP, 48 h; series mostly up to 45.8 µM. A digest of the protocol: as §2
Assay [11] in a line: Quantitative High-Throughput drug screen in 47 multiple myeloma cell lines against the NCATS MIPE library collection: KMS27_JCRB cell viability assay (AID 1918970). Also: nearly all actives have a fitted effect of over 30% in size. Also: potency is read from the fitted curve at half-maximal effect. The settings on record: KMS27 myeloma cells, CellTiter-Glo ATP viability, 48 h; viability (% of DMSO): at 45.8 µM (top of the series). A digest of the protocol:
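Each line is seeded at 500 cells per well and treated with library compounds for 48 hours under 37 °C, 5% CO2. CellTiter-Glo is then added for 5 min at room temperature before median relative luminescence is recorded.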

Assay [12] can be described thus: Quantitative High-Throughput drug screen in 47 multiple myeloma cell lines against the NCATS MIPE library collection: KMS12BM_JCRB cell viability assay (AID 1918971). Also: nearly all actives have a fitted effect of over 35% in size. Also: potency is read from the fitted curve at half-maximal effect. As to conditions: KMS12BM myeloma viability, CellTiter-Glo ATP, 48 h; series mostly up to 45.8 µM. In short, it runs like this:
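Viability readout: CellTiter-Glo luminescence following 5 min room-temperature incubation with reagent. Prior exposure: 48 h, 37C, humidified 5% CO2, 500 cells per well.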

The nature of assay [13]: Quantitative High-Throughput drug screen in 47 multiple myeloma cell lines against the NCATS MIPE library collection: EJM_DSMZ cell viability assay (AID 1918926; also: potency is read from the fitted curve at half-maximal effect; nearly all actives have a fitted effect of over 30% in size). The settings on record: EJM myeloma cell viability, CellTiter-Glo ATP, 48 h; series mostly up to 45.8 µM. In short, it runs like this: as §2
Assay [14] in a line: Quantitative High-Throughput drug screen in 47 multiple myeloma cell lines against the NCATS MIPE library collection: Karpas620_DSMZ cell viability assay (AID 1918959). Also: potency is read from the fitted curve at half-maximal effect; nearly all actives have a fitted effect of over 30% in size. The settings on record: Karpas620 myeloma viability, CellTiter-Glo ATP luminescence, 48 h; series mostly up to 45.8 µM. In short, it runs like this:
as §1

A short description of assay [15]: Quantitative High-Throughput drug screen in 47 multiple myeloma cell lines against the NCATS MIPE library collection: KHM11_PLB cell viability assay (AID 1918962). As to conditions: KHM11 myeloma cell viability, CellTiter-Glo ATP luminescence, 48 h; series mostly up to 45.8 µM. A digest of the protocol: as §1
A short description of assay [16]: Quantitative High-Throughput drug screen in 47 multiple myeloma cell lines against the NCATS MIPE library collection: ARP1_JJKsccF8 cell viability assay (AID 1918928; also: nearly all actives have a fitted effect of over 40% in size; also: potency is read from the fitted curve at half-maximal effect). As to conditions: ARP1 myeloma cells viability, CellTiter-Glo ATP, 48 h; series mostly up to 45.8 µM. A digest of the protocol: (§4)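 Here, 48 h treatment with MIPE 4.0 agents at 37 °C preceded an ATP luminescence read. Plating density was 500 cells per well.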

Assay [17] can be described thus: Quantitative High-Throughput drug screen in 47 multiple myeloma cell lines against the NCATS MIPE library collection: JIM1_ECACC cell viability assay (AID 1918964; also: potency is read from the fitted curve at half-maximal effect). As to conditions: JIM1 myeloma viability, CellTiter-Glo ATP luminescence, 48 h; series mostly up to 45.8 µM. A digest of the protocol:
as §2

Assay [18] can be described thus: Quantitative High-Throughput drug screen in 47 multiple myeloma cell lines against the NCATS MIPE library collection: H1112_PLB cell viability assay (AID 1918967; also: nearly all actives have a fitted effect of over 30% in size; also: potency is read from the fitted curve at half-maximal effect). The settings on record: H1112 myeloma cells viability, ATP luminescence, 48 h; series mostly up to 45.8 µM. A digest of the protocol:
as §2

Assay [19] is described as follows: Quantitative High-Throughput drug screen in 47 multiple myeloma cell lines against the NCATS MIPE library collection: KMM1_JCRB cell viability assay (AID 1918960). As to conditions: KMM1 myeloma viability, CellTiter-Glo ATP luminescence, 48 h; series mostly up to 45.8 µM. In short, it runs like this:
as §4

Assay [20] is described as follows: Quantitative High-Throughput drug screen in 47 multiple myeloma cell lines against the NCATS MIPE library collection: Karpas417_ECACC cell viability assay (AID 1918961). Also: potency is read from the fitted curve at half-maximal effect. As to conditions: Karpas417 myeloma viability, CellTiter-Glo ATP luminescence, 48 h; viability (% of DMSO): at 45.8 µM (top of the series). In short, it runs like this: as §3

As for `C[C@@]1(C(=O)Nc2ccc(F)nc2)CCCN1c1nc(Nc2cc(C3CC3)[nH]n2)c2cccn2n1`, the Potency result in assay [1] is “inactive”. In addition, the molecule was classed as inactive in [2]. For the same molecule, the Potency in assay [3] is 0.166 µM (active); in assay [4], 0.0166 µM (active); in assay [5] it was 0.0935 µM (active); in assay [6], 0.001 µM (active); in [7], 0.0148 µM (active); in [8] it was 13.2 µM (active). Besides, the Potency was 0.105 µM (active) in assay [9], 0.0332 µM (active) in [10], 0.0526 µM (active) in [11] and 0.935 µM (active) in assay [12].

Consider `Cc1cccc2c1CC[C@H](CN1CCC(c3c(Cl)cccc3Cl)CC1)C[C@@H]2O`, for which the Potency result in assay [1] was “inactive”. For the same molecule, the molecule was called inactive in assay [2]. In addition, the Potency in assay [4] is 16.6 µM (active); in assay [13], 18.7 µM (active); in [14] it was 11.8 µM (active); in assay [15], 20.9 µM (active); in assay [7], 14.8 µM (active); in [8], 18.7 µM (active). Further, the Potency is 18.7 µM (active) in assay [10] and 16.6 µM (active) in assay [12].

With `NC1(C(=O)N[C@@H](CCO)c2ccc(Cl)cc2)CCN(c2ncnc3[nH]ccc23)CC1`, the Potency entry in [1] and in assay [12] was “inactive” in each case. In assay [2], the call was inactive. Also, the Potency in assay [4] is 0.0833 µM (active); in [13] it was 10.5 µM (active); in assay [5], 1.87 µM (active); in assay [16] it was 2.09 µM (active); in assay [6], 0.0469 µM (active); in assay [14], 2.64 µM (active). The Potency in [15] was 1.87 µM (active); in [7] it was 1.05 µM (active); in assay [17], 0.209 µM (active); in assay [8], 7.43 µM (active); in assay [9] it was 2.96 µM (active); in assay [18], 7.43 µM (active). The Potency in assay [10] is 0.418 µM (active).

On to `C[C@@H]1CCO[C@H]2Cn3cc(C(=O)NCc4ccc(F)cc4F)c(=O)c(O)c3C(=O)N12`, for which the Potency entry in assay [1], in [18] and in [11] was “inactive” each time. Besides, the molecule was classed as inactive in assay [2]. Also, the Potency in assay [3] is 37.2 µM (active); in assay [17], 23.5 µM (active); in [8], 20.9 µM (active); in assay [10] it was 18.7 µM (active); in assay [12] it was 20.9 µM (active).

Consider `O=C(CCCN1CCN(c2ccc(F)cc2)CC1)NC1c2ccccc2CSc2ccccc21` (stereo unspecified), for which the Potency result in [1] was “inactive”. Moreover, in assay [2], the result was inactive. Moreover, the Potency in [4] was 5.26 µM (active); in [5], 6.62 µM (active); in assay [16], 3.72 µM (active); in assay [6] it was 3.32 µM (active); in assay [14], 6.62 µM (active); in assay [19] it was 4.69 µM (active). Further, the Potency is 4.18 µM (active) in [15]; 4.69 µM (active) in assay [8]; 7.43 µM (active) in assay [18]; 3.32 µM (active) in [10]; 5.9 µM (active) in assay [11]; 11.8 µM (active) in assay [12].

Consider `N#CC1(c2cccc(C(=O)Nc3cc(Oc4ccc5nc(NC(=O)C6CC6)sc5n4)ccc3F)c2Cl)CC1`, for which the Potency result in assay [1] and in assay [4] was “inactive” each time. Further, in assay [2], the outcome was inactive. Moreover, the Potency in assay [13] was 20.9 µM (active); in assay [16], 9.35 µM (active); in [6] it was 0.59 µM (active); in [20], 0.187 µM (active); in assay [8], 5.9 µM (active); in assay [18], 13.2 µM (active). Besides, the Potency in assay [12] was 13.2 µM (active).

As for `CNC(=O)c1ccc2c(C(=Nc3cccc(CN(C)C)c3)c3ccccc3)c(O)[nH]c2c1`, the Potency entry in [1], in assay [3], in assay [16] and in [12] was “inactive” throughout. The result in assay [2] was inactive. Moreover, the Potency in assay [4] was 23.5 µM (active); in assay [15] it was 1.32 µM (active); in [8] it was 20.9 µM (active); in [9], 2.64 µM (active); in assay [10] it was 13.2 µM (active).
